A selection: hits, their analogues and other compounds. The true share with any hit is near 3.6%.
GDH-TPI inh = GDH-TPI coupling enzyme inhibitors, primary screen, artefact control for M. tuberculosis FBA inhibitor project, biochemical, absorbance, full deck; GDH-TPI coupled enzyme counterscreen, NADH absorbance; inhibition, % at 4.8 µM; actives 1.2% (n = 360,000); in the data active = inhibition above about 30%;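 note: 0% = DMSO wells and 100% = wells lacking the enzyme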
Mtb FBA inh = Mtb FBA enzyme inhibitors, primary screen, biochemical, fluorescence, strain H37Rv | purified M. tuberculosis FBA, fluorescence read-out | inhibition, % at 1 µM | actives 2.3% (n = 360,000); in the data active = inhibition above about 27%;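 note: 0% = vehicle and 100% = reference inhibitor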
Target sequence (P9WQA3 whole entry, looked up): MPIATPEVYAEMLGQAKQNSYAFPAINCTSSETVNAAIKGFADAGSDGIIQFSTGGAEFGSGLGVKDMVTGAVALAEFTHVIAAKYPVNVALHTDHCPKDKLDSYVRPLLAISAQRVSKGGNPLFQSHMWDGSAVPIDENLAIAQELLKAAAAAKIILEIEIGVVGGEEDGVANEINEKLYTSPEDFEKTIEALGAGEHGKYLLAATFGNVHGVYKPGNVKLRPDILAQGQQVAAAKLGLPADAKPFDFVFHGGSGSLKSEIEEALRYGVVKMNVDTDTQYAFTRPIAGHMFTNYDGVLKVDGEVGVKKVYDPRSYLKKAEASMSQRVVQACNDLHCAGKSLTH
VHR inh abs = VHR1 phosphatase inhibitors, primary screen, biochemical, absorbance, uHTS; Dual specificity protein phosphatase 3 (Homo sapiens), P51452; recombinant VHR phosphatase, pNPP absorbance; inhibition, % at 13.3 µM; actives 0.52% (n = 290,000); AID 1654, 2009; in the data active = inhibition above about 50%
Target sequence (P51452 whole entry, looked up): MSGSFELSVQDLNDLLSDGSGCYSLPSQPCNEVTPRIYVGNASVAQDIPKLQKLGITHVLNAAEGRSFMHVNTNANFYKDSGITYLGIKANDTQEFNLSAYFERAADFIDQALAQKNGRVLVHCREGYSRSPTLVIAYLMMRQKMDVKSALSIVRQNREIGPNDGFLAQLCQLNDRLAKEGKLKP
Mtb bLac sens = beta-lactam sensitization of Mtb H37Rv, H37Rv. inhibition, % at 25 µM. M. tuberculosis H37Rv growth with meropenem, percent inhibition. actives 0.27% (n = 330,000); call rule not given here;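 note: growth measured after seven days incubation then overnight dye step; 0% = bacteria only wells and 100% = bacteria with antibiotic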
Mtb hypoxia inh = PubChem AID 1159583. actives 0.1% (n = 300,000). fluorescence inhibition, % (no concentration beside the values). M. tuberculosis hypoxia-regulated fluorescent reporter, fluorescence; in the data active = fluorescence inhibition mostly above about 23%, no sharp cut-off; inactive = mostly below about 17%
Numbers without * were called inactive; / = no result shown; + = active, no number.

SMILES | GDH-TPI inh | Mtb FBA inh | VHR inh abs | Mtb bLac sens | Mtb hypoxia inh
CN1c2ccccc2C(O)=C(C(=S)Nc2ccc(Cl)cc2)S1(=O)=O | 47.7* | 1.3 | 3.6 | 59.2 | 1.2
Cc1cc(N2CCN(C(=O)c3cccs3)CC2)c(F)cc1[N+](=O)[O-] | 37.8* | -3.5 | 6.5 | 1.9 | -1.2
COc1cc(/C=N/NC(=O)c2ccc3c(c2)OCCO3)c(Br)c(Br)c1O | 36.5* | -1.3 | 28.7 | 6.2 | /
CCC(=O)NC(=S)Nc1cccc(-c2nc3ncccc3o2)c1 | 9.8 | -1.2 | -3.6 | -5.0 | -9.0
Cc1ccc(S(=O)(=O)N(C)CC2Oc3ccc(NC(=O)Nc4c(C)noc4C)cc3CC(=O)N(C(C)CO)CC2C)cc1 (stereo unspecified) | / | / | / | / | -6.1
O=C(CN1C(=O)S/C(=C\c2ccccc2)C1=O)NC1CCS(=O)(=O)C1 (stereo unspecified) | 28.6 | 1.5 | -9.0 | -0.8 | 0.3
COc1ccc(C2CC(=O)C=C(c3ccc(OC)c(F)c3)C2)cc1 (stereo unspecified) | / | / | / | / | 10.9
CCCCn1c(N)c(Sc2ccccc2[N+](=O)[O-])c(=O)[nH]c1=O | 13.4 | 0.0 | 51.1* | -4.2 | -7.5
CC1CN(C(C)CO)C(=O)c2cccc(NC(=O)CCC(F)(F)F)c2OC1CN(C)S(=O)(=O)c1ccc(F)cc1 (stereo unspecified) | / | / | / | / | 5.2
O=S(=O)(Nc1ccccc1)c1ccc(-c2cnc(C3CC3)o2)cc1 | 6.3 | 17.9 | -10.2 | -3.2 | 0.9
Clc1ccc(N2CCN(N=Cc3cccnc3)CC2)cc1 | / | / | / | / | 4.8
Cc1ccc(/C=C/C(=O)OCC(=O)N(CC(C)C)c2c(N)n(Cc3ccccc3)c(=O)[nH]c2=O)o1 | 41.7* | -0.3 | / | -1.0 | /
Cn1cc(-c2nnc(-c3ccccc3)o2)c2ccccc21 | 15.0 | 172.9* | 43.5 | 23.6 | /
COc1ccc(C=NNC(=O)c2cccnc2)cc1COc1ccc([N+](=O)[O-])cc1 | / | / | / | / | -1.2
Nc1cc2sc(-c3ccc(C(=O)O)cc3)nc2cc1Cl | 25.6 | 138.6* | 17.0 | 3.0 | /
Cc1c(CC(=O)NCC(=O)O)c(=O)oc2cc3oc4c(c3cc12)CCCC4 | 4.8 | 3.0 | / | 10.4 | -4.0
Cn1c(=O)c(C(=O)c2ccccc2)nc2ccccc21 | 8.4 | 3.6 | 51.9* | -9.6 | /
C=CCNC(=O)c1cc2c(=O)n3cc(C)ccc3nc2nc1NCC1CCCO1 (stereo unspecified) | / | / | 10.2 | 1.1 | /
COc1cc(N)c2ncccc2c1Cl | 12.3 | 46.4* | / | / | 7.1
O=c1cc(-c2ccccc2)c2ccc(O)c(CN3CCCCC3)c2o1 | -0.5 | 8.0 | 7.2 | -2.1 | -2.3
CCCCC(CC)C(=O)Nc1ccc(C)c(O)c1 (stereo unspecified) | 2.8 | 1.0 | 53.0* | -6.5 | -7.4
Cc1ccc(C(C(=O)NCC2CCCO2)N(C(=O)c2snc(C(N)=O)c2N)c2ccccc2)o1 (stereo unspecified) | 14.2 | 11.9 | 15.3 | 2.3 | 12.4
COc1cc(CNc2ccc3[nH]c(=O)[nH]c3c2)ccc1OCc1c(F)cccc1Cl | 3.5 | 10.0 | 52.6* | 1.6 | 12.2
O=C(NC1CC1)C1=CC(c2ccc(C(F)(F)F)cc2)CC(OCCCCO)O1 (stereo unspecified) | / | / | / | / | 15.7
Cc1ccc(/C=N/NC(=O)c2ccc3c(c2)OCCO3)s1 | 13.2 | -5.2 | -13.4 | 6.0 | /
SMILES | GDH-TPI inh | Mtb FBA inh | VHR inh abs | Mtb bLac sens | Mtb hypoxia inh
O=C(N/N=C/c1ccc([N+](=O)[O-])o1)c1ccc(O)cc1 | 39.9* | -4.6 | 4.7 | 99.3 | /
C=CCSc1nnc(-c2cc3c(s2)-c2ccccc2CC3)o1 | 9.5 | + | 16.3 | 93.7 | /
COc1ccc(CNC(=O)c2cc(-c3ccncc3)nc3c(C)cc(C)cc23)cc1OC | -1.2 | 4.7 | 57.4* | 38.8 | -8.8
COc1ccc(/C=N/N=C2/NC(=O)C(CC(=O)O)S2)cc1OCc1ccc(Cl)cc1Cl (stereo unspecified) | 34.7* | -9.9 | 124.9 | 1.8 | /
CCOC(=O)COc1c(OC)cc(Cl)cc1C1Nc2ccccc2C(=O)N1c1cccc(C)c1 (stereo unspecified) | 0.8 | 17.5 | 18.6 | -1.5 | 8.0
CN1CC=C2C(C#N)=C(N)C(C#N)(C#N)[C@H](c3ccoc3)[C@H]2C1 | 8.8 | 60.8* | 14.0 | -0.1 | /
CCC(C)n1c(O)c(C=NCc2cccnc2)c(=O)[nH]c1=S (stereo unspecified) | 29.8 | -1.7 | 25.0 | 3.2 | 4.0
Cc1ccc(C)c2nc(SCC(=O)NCc3cccs3)c(C#N)cc12 | 9.2 | 1.9 | 52.7* | 2.7 | 2.1
COc1ccccc1CCn1c(N)c(C#N)c2nc3ccccc3nc21 | 26.7 | + | -14.5 | 5.4 | -4.8
COC(=O)C1=C(c2ccc(Cl)c(C(F)(F)F)c2)CC2CCC1N2C(=O)NCCNC(C)=O (stereo unspecified) | / | / | / | / | 5.8
COc1ccccc1/C=C/C=Nn1c(-c2cc(-c3ccccc3)n[nH]2)n[nH]c1=S | / | / | / | / | 8.1
CC(=O)Cc1nsc(NC(=O)c2ccc(-c3cccc(Cl)c3)o2)n1 | 60.8* | 3.5 | -11.4 | 1.7 | 6.0
N#C/C(=C\c1ccco1)C(=O)NCC1CCCO1 (stereo unspecified) | 45.8* | -0.3 | -10.1 | -3.4 | -1.4
C=C(C)C(=O)Nc1cccc(C2=NOC3(C2)CC(C(N)=O)N(C(=O)C=CC=CC)C3)c1 (stereo unspecified) | / | / | / | / | 4.7
CSc1ccc(C=NNC(=O)CN2CCN(Cc3ccccc3Cl)CC2)cc1 | / | / | / | / | -0.4
C#CCOCCOCCOCCNc1nc(N2CCN(C(=O)C(CCCCN)n3cc(C(N)C(C)CC)nn3)CC2)nc(N2CCN(C(=O)C(C(C)CC)n3cc(C(N)CO)nn3)CC2)n1 (stereo unspecified) | / | / | / | / | 6.6
Cc1ccc(-c2nc3ncccc3o2)cc1N | 3.5 | -4.0 | 6.4 | 2.7 | -1.6
O=C(Nc1cccc(-c2cn3cccnc3n2)c1)c1cccs1 | 12.4 | 170.2* | 2.9 | 14.0 | -1.6
O=C(O)c1ccc(N2C(=O)c3cccc4cccc(c34)C2=O)cc1 | 38.1* | 10.6 | 38.8 | -1.4 | 3.5
Cc1cc(C)nc(NN=Cc2c(CO)cnc(C)c2O)n1 | / | / | / | / | -0.3
CC(=O)c1c(C)[nH]c(C(=O)COC(=O)c2nccnc2N)c1C | 10.2 | 157.3* | / | 2.7 | 11.0
CC(=O)C(=NNc1ccccc1Cl)Sc1nnc(-c2ccccc2)n1-c1ccccc1 | / | / | / | / | 2.3
COc1ccc(-c2nc(C#N)c(N3CCC(C(N)=O)CC3)o2)cc1OC | 20.6 | + | 23.2 | -2.3 | 11.4
COC(=O)C1=C(c2cccc(OCc3ccccc3)c2)CC2CCC1N2C(=O)NCCOc1ccccc1Cl (stereo unspecified) | / | / | / | / | 6.4
CC(NC(=O)OC(C)(C)C)C(=O)Oc1ccc2ccc(=O)oc2c1 (stereo unspecified) | 4.9 | + | 0.2 | 1.1 | /
c1ccc2c(c1)CC/C2=N/Nc1nc2ccccc2[nH]1 | 48.8* | 1.2 | 21.7 | 24.5 | /
CCOC(=O)c1sc(=S)n(C)c1NC(=O)c1ccccc1Cl | 39.5* | 0.0 | -2.5 | -1.6 | 11.5
Cc1ccc(/C=N/Nc2cn[nH]c(=O)n2)o1 | 32.6* | -2.7 | -10.0 | 6.6 | /
CN(C)C(=O)c1cccn(Cc2ccc(C(F)(F)F)cc2)c1=O | 6.0 | 0.9 | 2.8 | -2.2 | 17.5
